Consider 35 compounds from PubChem BioAssay (Tox21).

A number with no mark means an inactive call. The source made the active and inactive calls. Calls follow the shape of the dose curve; as a rule, active = well fitted curve in the direction sought with a large enough effect in the repeat runs; inconclusive = weak or mixed curves; inactive = flat fitted curve, though single readings scatter.
% is scaled to controls: 0 for no effect and ±100 for the full control effect.

One experiment is described as follows: qHTS assay to test for compound auto fluorescence at 460 nm (blue) in HEK293 cells (AID 720678). The conditions noted are these: blue autofluorescence 405/460 nm; series mostly up to 91.3 µM. The gist of the method: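 Measured: blue fluorescence (Ex 405/Em 460 nm) of compound-treated HEK293 cells, incubated overnight at 37C with 5% CO2 and scaled to triamterene equivalents.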
As to `CC1=NNC(=O)N(/N=C/c2cccnc2)C1`, the result was inactive.

In the case of `CC(C)COP(=O)(OCC(C)C)OCC(C)C`, the compound was classed as inactive. `Clc1cccc(N2CCNCC2)c1`: the outcome was inactive. Still for that read-out and setting: the entry for `ClCC(Cl)(Cl)Cl` is “inactive”; for `CCCCN(CCCCO)N=O` it is “inactive”. Same read-out and setting: the value for `CC(C)CP(=S)(S)CC(C)C` was “inactive”. The same measure, in the same setting: the entry for `CCS(=O)(=O)C(C)(C)S(=O)(=O)CC` is “inactive”; for `O=C(Oc1ccc(Br)cc1)N1CCN2CCC1CC2` it is “inactive”; for `CC(C1CC1)C(O)(Cn1cncn1)c1ccc(Cl)cc1` (stereo not drawn) it is “inactive”.

With `CC(CC(C#N)(c1ccccc1)c1ccccc1)N(C)C` (stereo not drawn), the compound was classed as inactive. Still for that read-out and setting: the value for `NC(=O)O` was “inactive”. As for `O=C(NCO)NCO`, the result was inactive. With `O=C(CCN1CC1)OCC(CO)(COC(=O)CCN1CC1)COC(=O)CCN1CC1`, the result was inactive. As for `CNC(=O)Oc1ccccc1C1OCCO1`, the compound was called inactive.

As to `O=[N+]([O-])c1ccc2c3c(cccc13)CC2`, the outcome was inactive. On the same count and under the same terms, the value for `C=CC1CC=CCC1` (stereo not drawn) was “inactive”; that for `O=NN1CCN(N=O)CC1` was “inactive”. On the same count and under the same terms, the entry for `CCCCc1c(C)nc(NCC)[nH]c1=O` is “inactive”.

In the case of `COc1ccc2c(c1OC)CN1CCc3cc4c(cc3C1C2)OCO4` (stereo not drawn), the fluorescence, % of triamterene is -0.105% [at 18.6 µM]. For the compound `Cc1cccc(C#N)c1`, the compound was classed as inactive. In the case of `ClC(Br)Br`, the result was inactive.

For the compound `C#C[C@]1(O)C=C[C@H]2[C@@H]3CCC4=CC(=O)CC[C@@H]4[C@H]3CC[C@@]21CC`, the result was inactive. On the same count and under the same terms, the entry for `CC(N)=S` is “inactive”.

`O=C(N[C@H]1CN2CCC1CC2)c1cc2ccoc2cn1`: the result was inactive. Same read-out and setting: the entry for `CCOC(=O)N(C)C(=O)CSP(=S)(OCC)OCC` is “inactive”; for `O=C1c2ccccc2C(=O)c2ccccc21` it is “inactive”; for `C=C(C)CN(CC)c1c([N+](=O)[O-])cc(C(F)(F)F)cc1[N+](=O)[O-]` it is “inactive”.

In the case of `CNC(=O)O/N=C(\C)SC`, the outcome was inactive. As to `CCS(=O)(=O)CCSP(=O)(OC)OC`, the outcome was inactive. For `CNC(=O)Oc1ccc(N(C)C)c(C)c1`, the compound was called inactive. With `COc1cc(OC)nc(Sc2cccc(Cl)c2C(=O)O)n1`, the call was inactive.

With `O=S(=O)(O)C(F)(F)C(F)(F)C(F)(F)C(F)(F)C(F)(F)C(F)(F)F`, the outcome was inactive. Still for that read-out and setting: the entry for `Nc1cnn(-c2ccccc2)c(=O)c1Cl` is “inactive”; for `CN1C[C@@H](NS(=O)(=O)N(C)C)C[C@@H]2c3cccc4c3c(cn4C)C[C@H]21` it is “inactive”; for `CCOC(=O)NC(=S)Nc1ccccc1NC(=S)NC(=O)OCC` it is “inactive”.

The next experiment in a line: qHTS assay to test for compound auto fluorescence at 590 nm (red) in HEK293 cells (AID 720679). The conditions noted are these: red autofluorescence 540/590 nm; series mostly up to 91.3 µM. The gist of the method: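 Using HEK293 cells at 2,000 per well, the screen added 23 nL of each compound after cell attachment and incubated overnight (37C, 5% CO2). The plate reader then captured red-label fluorescence, Ex/Em 540/590nm.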
Consider `CC1=NNC(=O)N(/N=C/c2cccnc2)C1`, for which the compound was classed as inactive.

Regarding `CC(C)COP(=O)(OCC(C)C)OCC(C)C`, the compound was called inactive. On to `Clc1cccc(N2CCNCC2)c1`, for which the compound was called inactive. The same measure, in the same setting: the entry for `ClCC(Cl)(Cl)Cl` is “inactive”; for `CCCCN(CCCCO)N=O` it is “inactive”; for `CC(C)CP(=S)(S)CC(C)C` it is “inactive”. Consider `CCS(=O)(=O)C(C)(C)S(=O)(=O)CC`, for which the call was inactive.

`CC(C1CC1)C(O)(Cn1cncn1)c1ccc(Cl)cc1` (stereo not drawn): the result was inactive. As to `CC(CC(C#N)(c1ccccc1)c1ccccc1)N(C)C` (stereo not drawn), the outcome was inactive.

For `O=C(CCN1CC1)OCC(CO)(COC(=O)CCN1CC1)COC(=O)CCN1CC1`, the compound was called inactive.

For the compound `CNC(=O)Oc1ccccc1C1OCCO1`, the outcome was inactive.

Take `O=[N+]([O-])c1ccc2c3c(cccc13)CC2`: the call was inactive. Same read-out and setting: the value for `C=CC1CC=CCC1` (stereo not drawn) was “inactive”; that for `O=NN1CCN(N=O)CC1` was “inactive”.

In the case of `CCCCc1c(C)nc(NCC)[nH]c1=O`, the compound was classed as inactive.

Regarding `Cc1cccc(C#N)c1`, the compound was classed as inactive. On the same count and under the same terms, the value for `ClC(Br)Br` was “inactive”; that for `C#C[C@]1(O)C=C[C@H]2[C@@H]3CCC4=CC(=O)CC[C@@H]4[C@H]3CC[C@@]21CC` was “inactive”. On to `O=C(N[C@H]1CN2CCC1CC2)c1cc2ccoc2cn1`, for which the compound was classed as inactive. The same measure, in the same setting: the entry for `CCOC(=O)N(C)C(=O)CSP(=S)(OCC)OCC` is “inactive”.

For the compound `O=C1c2ccccc2C(=O)c2ccccc21`, the result was inactive. Still for that read-out and setting: the entry for `C=C(C)CN(CC)c1c([N+](=O)[O-])cc(C(F)(F)F)cc1[N+](=O)[O-]` is “inactive”.

For the compound `CNC(=O)O/N=C(\C)SC`, the outcome was inactive.

In the case of `CCS(=O)(=O)CCSP(=O)(OC)OC`, the result was inactive.

Consider `CNC(=O)Oc1ccc(N(C)C)c(C)c1`, for which the compound was classed as inactive. On the same count and under the same terms, the entry for `COc1cc(OC)nc(Sc2cccc(Cl)c2C(=O)O)n1` is “inactive”.

As for `Nc1cnn(-c2ccccc2)c(=O)c1Cl`, the compound was classed as inactive.

In the case of `CCOC(=O)NC(=S)Nc1ccccc1NC(=S)NC(=O)OCC`, the compound was classed as inactive.
